# Results: PubChem BioAssay AID2391 (Southern Research Specialized Biocontainment Screening …, 2010)
# Values joined by “and” are separate entries in the source; they are usually repeats but may differ in a detail not shown here. Identical values can stand only once. About 410 (0.13%) of roughly 310,000 compounds were called active. Roughly 2% stayed inconclusive and do not appear here. The rule behind the calls is not given here. These entries were drawn from the full list. Results with a measured potency or affinity are listed apart.
# Experiment: RSV antiviral activity via CPE protection, HEp-2 cells, primary 10 µM value included (AID 2391)
# Conditions: RSV-induced CPE inhibition, at 10 µM, active compounds read high
row,Structure (SMILES),CPE inhibition
1,COc1ccc(C(=O)NCc2nnc(SCC(=O)N3CCC(C)CC3)o2)cc1,1.04% (inactive)
2,Cc1ccc(C2(c3ccc(C)cc3)CC2C(=O)NC(C)C)cc1 (stereo not drawn),10.9% (inactive)
3,O=C(Nc1cccc(C(=O)Nc2cccc(C(F)(F)F)c2)c1)c1ccc(=O)[nH]c1,0.31% (inactive)
4,Cc1cc(OC(C)C(=O)NCCN2CCOCC2)c2c(C)cc(=O)oc2c1 (stereo not drawn),1.3% (inactive)
5,COC(=O)Nc1ccc(S(=O)(=O)N2CCCc3ccccc32)cc1,1.75% (inactive)
6,CC(=O)Nc1ccc(S(=O)(=O)N2CCCc3ccccc32)cc1,1.45% (inactive)
7,COc1ccccc1CCNS(=O)(=O)c1cc2c3c(c1)CCN3C(=O)CC2,2.18% (inactive)
8,CC(=O)c1cc2c(cc1NC(=O)c1ccc(C)cc1)OCO2,1.4% (inactive)
9,COc1ccc(CC(=O)Nc2cccc(-c3cn4ccccc4n3)c2)cc1,20.4% (inactive)
10,Cc1cccc2nc(-c3cccc(NC(=O)c4ccc(Cl)cc4)c3)cn12,6.87% (inactive)
11,Cc1cc(Cl)cc(C)c1OCCCCn1ccnc1,0.28% (inactive)
12,Cc1cc(Cl)cc(C)c1OCCCCCn1ccnc1,16.9% (inactive)
13,Cc1cc(C(=O)Nc2ccccc2C)c2ccccc2n1,-1.47% (inactive)
14,CCn1c(SC)nnc1-c1nn(-c2ccccc2)ccc1=O,3.93% (inactive)
15,CCn1c(SCc2ccc(F)cc2)nnc1-c1nn(-c2ccccc2)ccc1=O,5.54% (inactive)
16,CCOc1ccc(Nc2ccc(S(=O)(=O)N3CCN(C)CC3)cc2[N+](=O)[O-])cc1OCC,2.73% (inactive)
17,C/C(N)=C(/C#N)C(=O)CSc1nc2ccccc2c(=O)n1-c1ccc(C)cc1,1.33% (inactive)
18,C/C(N)=C(/C#N)C(=O)CSc1nc2ccccc2c(=O)n1-c1ccc(C)c(Cl)c1,3.58% (inactive)
19,COC(=O)c1cc2c(C)c(C)c3ccccn3c-2c1C(=O)OC,2.03% (inactive)
20,COC(=O)c1cc2n3ccccc3c(C)c(-c3ccccc3)c-2c1C(=O)OC,25.1% (inactive)
21,COc1ccc(NC(=O)C2C3C=CC4(O3)C2C(=O)N(CCN2CCCCC2C)C4C(=O)NC2CCCCC2)cc1 (stereo not drawn),-0.76% (inactive)
22,Cc1cc(C)c(C)c(C(=O)CSc2nnc(-c3ccc4[nH]c(C)c(C)c4c3)o2)c1C,55.5% (inactive)
23,Cc1[nH]c2ccc(-c3nnc(SCC(=O)c4ccc(F)cc4)o3)cc2c1C,-1.57% (inactive)
24,COc1cc(C)c(C(C)C)cc1S(=O)(=O)n1cnc(C)c1,11.6% (inactive)

row,Structure (SMILES),CPE inhibition
1,Cc1cc(C)c2c(-n3cccc3)c(C(=O)NNS(=O)(=O)c3ccc(Br)cc3)sc2n1,53.3% (inactive)
2,Cc1cc(C)c2c(-n3cccc3)c(C(=O)NNS(=O)(=O)c3ccccc3)sc2n1,15.3% (inactive)
3,COc1ccc(N(CC(=O)NCc2ccc(Cl)cc2)S(=O)(=O)c2c(C)n[nH]c2C)cc1,2.71% (inactive)
4,O=C(O)c1cc(NS(=O)(=O)c2cccs2)cc(NS(=O)(=O)c2cccs2)c1,0.42% (inactive)
5,COc1ccc(-c2cc3nc(C)cc(C)n3n2)cc1,2.75% (inactive)
6,Cc1cc(C)n2nc(-c3ccccc3)cc2n1,-2.3% (inactive)
7,COc1ccc(CNc2ncnc3sccc23)cc1OC,0.7% (inactive)
8,COc1ccccc1CC(=O)Nc1cc(S(=O)(=O)N2CCOCC2)ccc1N1CCOCC1,0.24% (inactive)
9,COc1ccc(NCC(=O)Nc2cc(S(=O)(=O)N3CCOCC3)ccc2N2CCOCC2)c(OC)c1,1.68% (inactive)
10,CC1CCCC(C)N1C(=O)CSc1nccc(=O)[nH]1 (stereo not drawn),0.35% (inactive)
11,Nc1ccc(C(=O)OCc2nc3ccccc3[nH]2)cc1,1.24% (inactive)
12,COC(=O)c1ccc(C(=O)OCc2nc3cc4ccccc4cc3[nH]2)cc1,2.73% (inactive)
13,Nc1ccc2nc(Cc3ccccc3)[nH]c2c1,-1.63% (inactive)
14,Cc1ccc2nc(Cc3ccc(N)cc3)[nH]c2c1,-0.3% (inactive)
15,Cc1cccc(N2CCN(C(=O)C3CCC(=O)N(C4CC4)C3)CC2)c1C (stereo not drawn),-0.26% (inactive)
16,O=C(Cc1ccc(-n2c(=O)c3ccccc3n(CC(=O)Nc3ccc(F)cc3F)c2=O)cc1)NCc1ccco1,-0.99% (inactive)
17,CCN(CC(=O)Nc1ccc(OC)cc1)C(=O)c1ccccc1Sc1ccccc1C#N,-1.42% (inactive)
18,COc1ccccc1CNC(=O)C1CCCN(S(=O)(=O)c2cccc3cccnc23)C1 (stereo not drawn),0.63% (inactive)
19,Cc1ccccc1NC(=O)C1CCCN(S(=O)(=O)c2cccc3cccnc23)C1 (stereo not drawn),0.2% (inactive)
20,Cc1ccc(NC(=O)C2CCCN2S(=O)(=O)c2cccc3cccnc23)cc1F (stereo not drawn),52.8% (inactive)
21,Cc1cc(C)cc(NC(=O)C2CCCN2S(=O)(=O)c2cccc3cccnc23)c1 (stereo not drawn),58.5% (inactive)
22,COc1ccc(NC(=O)C2CCCN2S(=O)(=O)c2cccc3cccnc23)c(OC)c1 (stereo not drawn),7.4% (inactive)
23,COc1ccccc1CNC(=O)C1CCN(S(=O)(=O)c2cccc3cccnc23)CC1,3.16% (inactive)
24,COc1cccc(CN2CC(C(=O)NCCn3ccc(C)n3)CCC2=O)c1 (stereo not drawn),0.1% (inactive)

row,Structure (SMILES),CPE inhibition
1,Cc1ccc2[nH]c(=O)c(N3CCOCC3)c(-c3ccccc3)c2c1,0.29% (inactive)
2,CSCCC1NC(=O)N(CC(=O)Nc2c(C(C)C)cccc2C(C)C)C1=O (stereo not drawn),-0.56% (inactive)
3,C/C(CCc1ccccc1)=N\NC(=O)CC(=O)NCCc1ccccc1,1.3% (inactive)
4,CCSc1nnc(SCC(=O)N2CCN(C(=O)c3ccco3)CC2)s1,1.6% (inactive)
5,Cc1ccc(-c2noc(CCC(=O)NCCc3ccccc3Cl)n2)cc1,15.4% (inactive)
6,COCCNC(=O)c1cc2oc3ccccc3c2n1C,1.43% (inactive)
7,Cn1c(C(=O)NCc2cccs2)cc2c(=O)n(C)c3ccccc3c21,0.91% (inactive)
8,COc1ccc(CNC(=O)c2cc3c(=O)[nH]c4ccccc4c3n2C)cc1,2.27% (inactive)
9,Cc1ccc(CNC(=O)c2cc3c(=O)n(C)c4ccccc4c3n2C)cc1,0.79% (inactive)
10,Cc1ccc2c(c1)cc(C(=O)N[C@@H](Cc1ccccc1)C(=O)O)n2C,1.38% (inactive)
11,Cn1c(C(=O)NCC2CCCO2)cc2oc3ccccc3c21 (stereo not drawn),3.52% (inactive)
12,Cc1c(C(=O)NCc2cccs2)oc2ccccc12,6.49% (inactive)
13,CCOc1ccc(CNC(=O)CCn2c(=O)oc3ccccc32)cc1,2.74% (inactive)
14,NC(=O)c1ccc(OCC2CCCO2)cc1 (stereo not drawn),0.89% (inactive)
15,Cc1cccc(COCC(CC(C)C)N2CCN(C(=O)c3ccc(C(C)(C)C)cc3)CCC2=O)c1 (stereo not drawn),-2.89% (inactive)
16,COCCn1c(-c2ccccc2)nc2oc3ccccc3c(=O)c2c1=O,1.49% (inactive)
17,O=C(c1ccccc1Br)N1N=C(c2ccccc2)CC1c1ccccc1F (stereo not drawn),13.7% (inactive)
18,Cc1c(C)c2ccc(OCC(=O)NCc3ccccn3)cc2oc1=O,1.94% (inactive)
19,Cc1cc(=O)oc(C)c1C(=O)NCCc1ccccc1,-0.07% (inactive)
20,CCC(=O)Nc1sc2c(c1C(=O)OC)CCN(Cc1ccccc1)C2,-0.39% (inactive)
21,Cc1ccc(C(CC(=O)O)C2CCOC(C)(C)C2)cc1 (stereo not drawn),0.31% (inactive)
22,c1ccc(Cn2nnc3c(N4CCOCC4)ncnc32)cc1,1.51% (inactive)
23,c1ccc(Cn2nnc3c(N4CCCC4)ncnc32)cc1,-0.08% (inactive)
24,Cc1nnc2sc(-c3cccc(F)c3)nn2c1=O,0.29% (inactive)

row,Structure (SMILES),CPE inhibition
1,CC(C)CN1CCN(Cc2cnc(-c3ccc(Cl)cc3)nc2)CC1CCO (stereo not drawn),19.2% (inactive)
2,O=C(Nc1nnc(C2=COCCO2)o1)c1ccc([N+](=O)[O-])cc1,0.76% (inactive)
3,CCc1cccc(C)c1NC(=O)C1CC=CCC1C(=O)O (stereo not drawn),-1.43% (inactive)
4,COc1ccc(/C=C/c2nc3sc4c(c3c(=O)o2)CCC4)cc1,2.5% (inactive)
5,O=c1oc(/C=C/c2ccco2)nc2sc3c(c12)CCC3,2.04% (inactive)
6,Cc1ccc(OCC(=O)N2c3ccccc3CC2C)c([N+](=O)[O-])n1 (stereo not drawn),-0.02% (inactive)
7,COc1ccc(OC)c(/C(C)=N/Nc2ccc(C(=O)O)cc2)c1,0.2% (inactive)
8,O=C(NN=C1c2ccccc2-c2ccccc21)c1ccccn1,1.09% (inactive)
9,CCN(CC)CCOc1ccc2c(c1)C(=NNC(=O)c1ccccn1)c1cc(OCCN(CC)CC)ccc1-2,-1.74% (inactive)
10,COc1ccc(/C(C)=N/Nc2ccc(C(=O)O)cc2)c(OC)c1,1.98% (inactive)
11,COc1ccc2[nH]c(C)c(C(=O)CN3CCN(C/C=C/c4ccccc4)CC3)c2c1,4.44% (inactive)
12,CC(C)C1Cc2c(sc3c2c(=O)n(-c2ccccc2)c2n[nH]c(=S)n32)CO1 (stereo not drawn),2.95% (inactive)
13,CC(/C=N/NC(=O)c1cc(-c2ccc(C)o2)[nH]n1)=C\c1ccccc1,0.3% (inactive)
14,COc1cccc(NC(=O)NCCCCc2ccccc2)c1,6.21% (inactive)
15,CC(C)(C)c1ccc(O)c(O)c1,3.31% (inactive)
16,Cc1cc(C(C)(C)C)c(O)c(C(C)(C)C)c1,-0.15% (inactive)
17,NNC(=O)c1csc(-c2cccc(C(F)(F)F)c2)n1,9.01% (inactive)
18,O=C(c1cc(Br)ccc1OC(F)F)N1CCN2CCCC2C1 (stereo not drawn),0.87% (inactive)
19,CCn1ncc(/C=C/C(=O)Nc2c(C)nn(Cc3ccc(Cl)cc3Cl)c2C)c1C,0.17% (inactive)
20,O=C(O)/C=C/c1ccc(O)c(O)c1,0.47% (inactive)
21,O=C(/C=C/c1ccc(O)c(O)c1)O[C@@H]1C[C@](O)(C(=O)O)C[C@@H](O)[C@H]1O,39.5% (inactive) and 4.56% (inactive)
